Screening data from PubChem.
An excerpt weighted towards active compounds, which were near 9.9% of everything screened.
Tau ThT inhib = inhibitors of human tau fibril formation, thioflavin T binding; recombinant tau K18 P301L, heparin-induced fibrillization, ThT fluorescence; Potency, µM (titrated, usually from 57.4 µM), most hits filed as inhibitors; 270,000 tested, 2.1% active; AID 1460; also: nearly all actives have a fitted effect of over 55% in size
Target sequence (P10636 561-689 P618L limits assumed): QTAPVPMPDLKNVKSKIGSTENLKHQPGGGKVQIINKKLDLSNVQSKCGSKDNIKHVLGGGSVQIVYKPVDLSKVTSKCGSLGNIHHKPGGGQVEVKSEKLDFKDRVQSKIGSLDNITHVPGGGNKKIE
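Recombinant human tau K18 fragment […] carrying P301L, 15 uM unlabeled plus 0.24 uM Alexa 594-labeled, was fibrillized with 20 uM heparin in 100 mM sodium acetate pH 7 for 6 hr at 37 C; 30 uM ThT fluorescence read after 1 hr.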
Tau fluor cs = counter-screen for tau fibril formation inhibitors; tau K18 P301L Alexa594 fluorescence, heparin fibrillization; Potency, µM (series often up to 57.7 µM); 280,000 tested, 0.93% active; also: nearly all actives have a fitted effect of over 55% in size
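Human tau K18 P301L (15 uM unlabeled, 0.24 uM Alexa 594-labeled) in 100 mM sodium acetate pH 7 with 20 uM heparin, 6 hr at 37 C. ThT 30 uM added, 1 hr ambient; Alexa 594 FP and total fluorescence read at 555/632 nm.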
Tau FP inhib = tau fibrillization inhibition (FP) | P10636 | K18 P301L tau heparin fibrillization, Alexa594 FP, 6 h | Potency, µM (top dose mostly 57.7 µM), actives largely listed as inhibitors | 280,000 tested, 0.39% active; also: nearly all actives have a fitted effect of over 55% in size
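Steps: dispense K18 P301L tau (15 uM plus 0.24 uM Alexa 594 tracer, final) in pH 7 sodium acetate; add compound; add heparin (20 uM final); incubate 6 hr, 37 C; add ThT (30 uM final); after 1 hr ambient, read FP.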
HPGD block = HPGD (human) dehydrogenase inhibition; P15428; purified HPGD, NADH fluorescence kinetic, PGE2 substrate; Potency, µM, actives largely listed as inhibitors; 150,000 tested, 4.3% active; AID 894; active = well fitted inhibition curve with a large enough effect, not every such curve was filed as active; inconclusive = small, poorly fitted or top-dose-only effect, or another doubt; inactive = no such curve, though single readings can be large or run the other way
Target sequence (P15428 whole entry, looked up): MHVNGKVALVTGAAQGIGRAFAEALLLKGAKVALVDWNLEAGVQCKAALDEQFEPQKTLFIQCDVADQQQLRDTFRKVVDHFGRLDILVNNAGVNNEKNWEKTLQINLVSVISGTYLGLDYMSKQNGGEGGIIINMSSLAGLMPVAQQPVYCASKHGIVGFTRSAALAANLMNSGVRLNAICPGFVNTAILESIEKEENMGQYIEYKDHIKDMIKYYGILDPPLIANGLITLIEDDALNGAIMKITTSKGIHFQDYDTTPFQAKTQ
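NADH formation kinetics: reaction with 30 uM PGE2 and 1 mM NAD+ (final), 20 nM enzyme, Tris-HCl pH 8 with Tween 20, after 15 min compound preincubation at room temperature. Fluorescence change, last versus first of five reads.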
ALDH1A1 block = inhibitors of human aldehyde dehydrogenase 1A1; Potency, µM (titrated, usually from 75.3 µM), usual class: inhibitors; AID 1030; 220,000 tested, 7.3% active; P00352; Purified ALDH1A1, NADH fluorescence, propionaldehyde substrate; active = well fitted inhibition curve with a large enough effect, not every such curve was filed as active; inconclusive = small, poorly fitted or top-dose-only effect, or another doubt; inactive = no such curve, though single readings can be large or run the other way
KDM4E inh = inhibitors of human JMJD2E histone demethylase. B2RXH2. JMJD2E catalytic domain, FDH-coupled NADH fluorescence (FDH is formaldehyde dehydrogenase). Potency, µM (doses to about 57.1 µM), usual class: inhibitors. 230,000 tested, 1.6% active. AID 2147; active = well fitted inhibition curve with a large enough effect, not every such curve was filed as active; inconclusive = small, poorly fitted or top-dose-only effect, or another doubt; inactive = no such curve, though single readings can be large or run the other way; also: nearly all actives have a fitted effect of over 50% in size
Target sequence (B2RXH2 1-337 limits assumed): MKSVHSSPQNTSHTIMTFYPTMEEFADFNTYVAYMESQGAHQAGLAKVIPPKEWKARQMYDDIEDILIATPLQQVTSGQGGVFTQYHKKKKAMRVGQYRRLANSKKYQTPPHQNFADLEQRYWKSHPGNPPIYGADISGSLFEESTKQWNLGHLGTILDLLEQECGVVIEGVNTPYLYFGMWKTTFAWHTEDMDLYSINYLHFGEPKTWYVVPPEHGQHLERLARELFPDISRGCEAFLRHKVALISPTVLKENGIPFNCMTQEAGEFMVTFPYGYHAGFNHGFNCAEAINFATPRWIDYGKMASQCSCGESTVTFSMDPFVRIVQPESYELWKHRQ
Numbers stand for hits; . = inactive; ? = inconclusive; / = no result shown; [ ] = remark or other dose. Unless noted, calls follow the shape of the dose curve; as a rule, active = well fitted curve in the direction sought with a large enough effect; inconclusive = small, poorly fitted or top-dose-only effect, or another doubt; inactive = no such curve, though single readings can be large; an effect the other way counts as inactive or inconclusive.

SMILES | Tau ThT inhib | Tau fluor cs | Tau FP inhib | HPGD block | ALDH1A1 block | KDM4E inh
COc1ccc(NS(=O)(=O)c2ccc(N3CCOCC3)c(NC(=O)c3ccccc3Cl)c2)cc1 | . | . | . | . | . | .
CC(=O)Nc1ccc(S(=O)(=O)N(C)CC(=O)OCC(=O)N2CCc3ccccc32)cc1 | . | . | . | . | 8.91µM | .
O=C(CCC(=O)Nc1ccccc1)N/N=C/c1ccncc1 | ? | . | . | 22.4µM | . | .
O=C1COc2ccc(C(=O)COC(=O)Cn3cnc4ccccc43)cc2N1 | . | . | . | . | 28.2µM | .
Cc1[nH]n(-c2ccccc2)c(=O)c1/C=N/N1CCOCC1 | . | . | . | / | / | .
CC(C)(C)c1ccc(C(=O)c2c[nH]c(C(=O)NCC3CCCO3)c2)cc1 (stereo unspecified) | . | . | . | 13µM | . | .
COc1ccccc1NC(=O)C1=C(C)Nc2nc(-c3ccco3)nn2C1c1ccccc1F (stereo unspecified) | . | . | . | / | / | /
CCC(C(=O)NC1CCCC1)N(C(=O)Cn1nnc(-c2ccc(C)o2)n1)C(C)(C)C (stereo unspecified) | . | . | . | / | ? | .
CC1(C)O[C@H]2[C@@H](O1)[C@@H](C(=O)Nc1ccccc1C(F)(F)F)O[C@@H]1OC(C)(C)O[C@@H]12 | . | . | . | / | / | /
Cc1ccc(N2NC(=O)/C(=C\c3cc4c(cc3[N+](=O)[O-])OCO4)C2=O)cc1C | 14.1µM | ? | ? | 3.98µM | 17.8µM | .
Cc1cccc(OCCn2c(S(=O)(=O)O)nc3ccccc32)c1 | . | . | . | . | . | .
Cc1c2cnn(-c3ccccc3)c(=O)c2c(C)n1CC(=O)N1CCN(c2ccc(F)cc2)CC1 | . | . | . | / | / | /
Cc1ccc(C)n1-c1c(C(=O)NN)cnn1-c1ccccc1 | . | . | . | / | 3.2µM | .
CC(C)Cc1nn2c(=O)cc(COC(=O)c3ccc(NC(=O)C4CCCCC4)cc3)nc2s1 | . | . | . | / | / | /
O=C(N=Nc1c(O)n(Cc2ccccc2)c2ccccc12)c1ccc(O)cc1 | 14µM | ? | . | . | 13µM | .
CC(=O)OCC(=O)[C@@]1(O)CCC2C3CCC4=CC(=O)C=CC4(C)C3C(O)C[C@]21C (stereo partly specified) | . | . | . | . | . | .
CC(=O)Nc1ccccc1C(F)(F)F | . | . | . | / | / | .
CCN1CCN(C(=O)Nc2ccccc2OC)CC1 | . | . | . | . | . | .
N#CCc1ccc(NS(=O)(=O)c2ccc(N3CCCC3=O)cc2)cc1 | . | . | . | . | 14µM | .
COc1cccc(C(=O)CN2CCN(S(=O)(=O)c3ccc(Br)cc3)CC2)c1 | ? | . | . | . | 11µM | .
N#CC1(C#N)CC(C=O)=C(N)C1(C#N)CC(=O)C12CC3CC(CC(C3)C1)C2 (stereo unspecified) | ? | . | . | . | 17.8µM | .
CCOC(=O)CN1C(=O)C(O)(c2c(C)[nH]c3ccccc23)c2ccccc21 (stereo unspecified) | ? | . | . | . | 0.282µM | .
C#CCCCO/N=C1/C[C@@H](O)[C@@H](O)[C@@H]2[C@@H]3C(=O)N(C4CCCCC4)C(=O)[C@H]3CC[C@@H]12 | .[11.5 µM] | .[11.6 µM] | .[11.6 µM] | / | .[13.5 µM] | /
CSc1nc2c(c(=O)[nH]1)C(c1cccc(F)c1F)CC(=O)N2 (stereo unspecified) | . | . | . | / | / | /
O=C1c2cccc3cc([N+](=O)[O-])cc(c23)C(=O)N1/N=C/c1ccc(O)cc1O | ? | 13µM[quencher] | . | / | / | .
SMILES | Tau ThT inhib | Tau fluor cs | Tau FP inhib | HPGD block | ALDH1A1 block | KDM4E inh
CCCCNC(=O)c1sc2ncccc2c1-n1cccc1 | . | . | . | / | / | /
Cc1cc2cc(C(c3nnnn3Cc3ccco3)N3CCc4ccccc43)c(=O)[nH]c2cc1C (stereo unspecified) | 25.1µM | . | ? | / | 7.94µM | ?
Cc1cccc(NC(=O)C2C3CCC4C(CCC32)C4(Cl)Cl)c1 (stereo unspecified) | . | . | . | . | . | .
O=C1Nc2ccccc2C(=O)C1(Cl)Cc1ccccc1 (stereo unspecified) | ? | . | ? | 7.08µM | 14.1µM | ?
CCN1C(=O)c2cccc3c(NC(=O)C(C)(C)C)ccc1c23 | . | . | . | . | ? | .
CC(C)S(=O)(=O)c1csc(NC(=O)Nc2ccc(Cl)cc2)c1 | . | 15.8µM[quencher] | ? | / | . | .
Cc1cccc(OCCN2C(=O)C(=O)c3cc(C)ccc32)c1 | ? | . | . | / | 0.63µM | .
O=C(/C(=C/O)N=Nc1ccccc1)c1ccco1 | 20µM | . | . | / | 14µM | .
CCC(=O)N1CCN(c2ccc(NC(=O)c3ccc(N4CCCC4)c([N+](=O)[O-])c3)cc2)CC1 | 0.63µM | . | . | . | . | .
NC1=NC(=Nc2cccc(S(=O)(=O)N3CCOCC3)c2)c2ccccc21 | . | . | . | / | / | .
O=C(O)[C@@H]1[C@H](C(=O)O)[C@H]2C(=O)C=C[C@H]1N2Cc1ccccc1 | / | / | / | . | .[13.5 µM] | /
CN1C(=S)N(c2cccnc2)C(=O)/C1=C\c1ccc(N(C)C)cc1 | 3.98µM | ? | . | / | 12.6µM | .
Cn1c(NCCCO)nc2c1c(=O)n(Cc1cccc(F)c1)c(=O)n2C | . | . | . | / | / | /
COc1ccccc1NC(=O)CSc1nnc(N)s1 | . | . | . | / | / | /
COc1ccc(NC(=O)/C(=C\c2cc(OC)c(OC)cc2[N+](=O)[O-])NC(=O)c2ccccc2)cc1 | . | . | . | 31.6µM | . | .
Cc1ccc(S(=O)(=O)N(C)C)cc1NC(=O)Nc1ccccc1 | / | . | . | / | / | .
Cc1cc(SC#N)cc(C)c1NC(=O)CCl | . | . | . | ? | ? | .
Cc1ccc(S(=O)(=O)C(CNC(=O)C(=O)NCCc2ccccc2)c2cccs2)cc1 (stereo unspecified) | . | . | . | / | / | /
Cc1ccc(OCC(=O)c2ccc(Cl)s2)c([N+](=O)[O-])n1 | 14.1µM | ? | ? | / | 2.24µM | ?
COc1cc(O)c(C(=O)/C=C/c2ccc(OC)c(O)c2)c(OC)c1 | 3.16µM | ? | . | 7.94µM | 14.1µM | ?
CCN(CC)c1ccc(/C=N/Nc2nc3ccccc3[nH]2)cc1 | 3.2µM | 7.9µM[quencher] | ? | ? | ? | ?
O=C(NC(=S)N(Cc1ccccc1)c1ccccn1)C1CC1 | ? | . | . | ? | ? | ?
O=C(NCc1cccs1)c1cc2c(s1)-c1ccccc1OC2 | . | ? | ? | ? | ? | ?
O=C(c1csnn1)N1CCC2(CC1)CCN(c1ccccn1)CC2 | / | / | / | . | ? | /
CCOC(=O)c1c(NC(=O)c2ccccc2Cl)sc2c1CCc1ccccc1-2 | ? | . | . | ? | ? | ?
Cc1ccc(NC(=O)Nc2cccc([N+](=O)[O-])c2)cc1F | ? | 5.6µM[quencher] | ? | / | . | .
CCOc1ccccc1CN(CCc1ccc2c(c1)OCO2)Cc1cccc(OC)c1OC | . | . | . | / | / | /
Cc1ccc(NC2=C(N3CCCCC3)C(=O)c3ccccc3C2=O)cc1 | . | . | . | / | . | .
